Source: PubChem BioAssay (NCI)
About 79,000 compounds went through this panel and 15% of them were active in at least one assay; those are over-represented in the sample as a whole. Activity calls are given as the source filed them. Rule as the data show it: active = growth inhibition above about 70%; inactive = the rest.

Test: NCI Yeast Anticancer Drug Screen. Data for the sgs1 mgt1 strain (AID 161);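 also: 0% = growth of cultures given vehicle only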
Settings: S. cerevisiae sgs1 mgt1 strain, at 50.0 µM (retest, dose inferred, filed as 5.0), active compounds read high
Outline: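 Inhibition of yeast growth, normalised to vehicle-treated controls, is reported for a strain bearing genetic alterations in DNA damage repair.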

Q: With `COC(=O)C12OCC34C(CC5C(C)C6=CC(=O)OC6=CC5(C)C3C(O)C1O)OC(=O)C(OC(C)=O)C24` (stereo not drawn) as the molecule, how does the growth inhibition read?
A: 99% (active)

Q: For `O=S(=O)(c1cc(Cl)ccc1Cl)N1CCc2ccccc2C1`, which growth inhibition is on record?
A: 12% (inactive)

Q: Which growth inhibition does the source give for `CSC(=S)n1nc(-c2cccs2)c(N=Nc2ccc(Cl)cc2)c1C(F)(F)F` here?
A: 75% (active)

Q: For `O=[N+]([O-])C1=Cc2ccccc2S(=O)(=O)CC1`, which growth inhibition is on record?
A: 95% (active)

Q: With `COc1ccc(/C=N/n2c(C)nc3c(sc(=S)n3-c3ccccc3)c2=O)cc1` as the molecule, how does the growth inhibition read?
A: 23% (inactive)

Q: Which growth inhibition does the source give for `Fc1ccc(NC(=S)SCc2ccccc2)cc1F` here?
A: 94% (active)

Q: For `O=[N+]([O-])c1cccc2c1[nH]c1c(-c3ccccc3)nccc12`, which growth inhibition is on record?
A: 93% (active)

Q: Which growth inhibition does the source give for `CCOC(=O)CC(=O)/C=C/c1ccncc1` here?
A: -6% (inactive)

Q: For `c1ccc([P+](c2ccccc2)(c2ccccc2)C2CCCC2)cc1`, which growth inhibition is on record?
A: 40% (inactive)

Q: With `COc1cc(Cc2n[nH]c(=S)n2-c2ccccc2)c(S(N)(=O)=O)cc1OC` as the molecule, how does the growth inhibition read?
A: -16% (inactive)

Q: For `CCCCCN(CCCCC)CCNc1ccc(C)c2sc3ccccc3c(=O)c12`, which growth inhibition is on record?
A: 97% (active)

Q: Which growth inhibition does the source give for `COC(=O)[C@@]12OC[C@]34[C@H]([C@@H](O)[C@@H]1O)[C@@]1(C)CC(=O)C(O)=C(C)[C@@H]1C[C@H]3OC(=O)[C@H](OC(=O)C(Cc1ccccc1)NC(=O)OC(C)(C)C)[C@@H]24` (stereo partly drawn) here?
A: 82% (active)

Q: For `CC(=O)Nc1ccc(C(=O)C(C)Br)cc1` (stereo not drawn), which growth inhibition is on record?
A: 99% (active)

Q: With `COc1ccc2c(c1)[n+]([O-])c(C(N)=O)c(N)[n+]2[O-]` as the molecule, how does the growth inhibition read?
A: 99% (active)

Q: For `Cc1c2c(c(C)c3c4c(oc13)CCCC4)C=NCC2`, which growth inhibition is on record?
A: 36% (inactive)

Q: For `CC1C(C(=O)O)CC([N+](=O)[O-])C(Cl)C1[N+](=O)[O-]` (stereo not drawn), which growth inhibition is on record?
A: 26% (inactive)

Q: With `CCN(CC)c1ccc(N=C2C=C(C(=O)Nc3cccc(Cl)c3)C(=O)c3ccccc32)c(C)c1` as the molecule, how does the growth inhibition read?
A: -23% (inactive)

Q: With `C[N+](C)(C)CCN(Cc1cccs1)c1ccccn1` as the molecule, how does the growth inhibition read?
A: -20% (inactive)

Q: Which growth inhibition does the source give for `O=C(c1ccccc1)c1c(CO[N+](=O)[O-])n([O-])c2ccccc2[n+]1=O` here?
A: 98% (active)

Q: With `CCC[C@H]1[C@H](CCC)[C@@]2(OC(=O)C3=C2CCC=C3)[C@]12OC(=O)C1=C2CCC=C1` as the molecule, how does the growth inhibition read?
A: 98% (active)

Q: For `O=C(CC(=O)c1ccccc1NC1=Cc2ccccc2C(=O)C1=O)C(=O)NC1=C(Cl)C(=O)c2ccccc2C1=O`, which growth inhibition is on record?
A: 86% (active)

Q: With `C=CC[P+](CC[P+](CC=C)(c1ccccc1)c1ccccc1)(c1ccccc1)c1ccccc1` as the molecule, how does the growth inhibition read?
A: 1% (inactive)

Q: Which growth inhibition does the source give for `NCC1CCNCC1` here?
A: 3% (inactive)
